Test results: PubChem BioAssay AID488837 (National Center for Advancing Translational Sciences (NCATS), 2010)
Hit rate of the full screen: of about 330,000 compounds, about 20 (0.006%) were called active. About 1% were inconclusive and are not listed. The call rests on the fitted dose curve; in most records, active means well fitted inhibition curve with a large enough effect; inconclusive means small, poorly fitted or top-dose-only effect, or effect the other way; inactive means flat fitted curve, though single readings scatter. The list comes from a sample in which actives are over-represented; it also holds similar structures and randomly drawn compounds.

Molecular target: Protein phosphatase EYA2 (Homo sapiens) (UniProt O00167)
Test: qHTS Assay for Inhibitors of the Phosphatase Activity of Eya2
Settings: recombinant Eya2, OMFP fluorescence dephosphorylation (OMFP is methylfluorescein phosphate); series mostly up to 76.9 µM
Excerpt: The Eya family of proteins are essential co-activators of the Six1 transcription factor. Six1 is a developmental gene that is abnormally re-expressed in a large percentage of breast cancers. This over-expression plays a causal role in the initiation and metastatic development of breast cancers. The Eya family of proteins was also found to contain a unique HAD phosphatase domain with protein tyrosine phosphatase activity which can potentially play a role in Six1-mediated breast tumorigenesis. […] We have developed and optimized a 1536 well fluorescence-based HTS assay targeting the phosphatase activity of Eya2. Inhibitors found against Eya2 could serve as potential therapeutic tools to inhibit Six1-mediated breast tumorigenesis and to increase the efficiency of radiation and certain chemo therapy. These inhibitors could also be used as chemical probes to study the function of Eya2's phosphatase activity and its role in Six1-mediated breast tumorigenesis.
The Eya2 enzyme was kindly provided by the laboratory of Dr. Rui Zhao. The 3-O-methyl-fluorescein phosphate (OMFP) substrate and all buffer reagents were purchased from Sigma Aldrich. qHTS Assay Setup: 1. Buffer- 50 mM HEPES pH 7.5, 50 mM NaCl, 5 uM MgCl2, 0.05% BSA, 1 mM DTT. 2. OMFP Stock- 10 mM solution prepared in 100% DMSO and stored in single use aliquots at -20C. Assay Procedure- 1. Dispense 1.5 ul per well of Eya2 at 0.2 uM in black medium binding 1536 well Greiner plate 2. Transfer 23 nl of compound and control compound (EGTA) to plate 3. Incubate at ambient for 10 minutes 4. Dispense 1.5 ul per well of OMFP at 50 uM 5. Incubate at ambient for 10 minutes 6. Read on ViewLux using Excitation = 485 nm, Emission = 525 nm

Sequence of Protein phosphatase EYA2 (Homo sapiens) (O00167 whole entry, looked up): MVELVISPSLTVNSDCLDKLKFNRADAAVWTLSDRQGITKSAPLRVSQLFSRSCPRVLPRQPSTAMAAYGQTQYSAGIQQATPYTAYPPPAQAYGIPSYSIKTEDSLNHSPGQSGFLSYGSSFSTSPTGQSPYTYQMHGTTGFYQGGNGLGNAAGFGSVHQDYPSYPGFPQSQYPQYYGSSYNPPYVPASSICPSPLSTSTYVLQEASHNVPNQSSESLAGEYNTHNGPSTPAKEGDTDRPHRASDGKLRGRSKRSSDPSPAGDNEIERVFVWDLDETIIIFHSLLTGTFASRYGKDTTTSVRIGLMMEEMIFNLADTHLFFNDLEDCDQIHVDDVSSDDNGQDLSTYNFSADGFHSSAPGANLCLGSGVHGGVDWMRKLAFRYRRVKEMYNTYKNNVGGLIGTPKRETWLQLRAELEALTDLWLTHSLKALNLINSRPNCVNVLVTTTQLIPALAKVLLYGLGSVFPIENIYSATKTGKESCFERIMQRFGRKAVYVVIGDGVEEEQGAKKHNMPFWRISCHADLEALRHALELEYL

activity, negative = inhibition, inactive:
O=C(NCCCCO)C(F)(F)C(F)(F)C(F)(F)C(=O)NCCCCO
COc1ccc(C(=O)OCc2cc(=O)n3ccsc3n2)cc1F
O=S(=O)(c1ccc(Cl)cc1)c1nc(-c2ccccc2F)oc1NCCN1CCOCC1
COc1ccc(-c2nc3ccccc3n2CCC(C)C)cc1OC
CC(C)c1nnc(NC(=O)C2CC(=O)N(CCc3ccc(F)cc3)C2)s1 (stereo not drawn)
CC(C)(C)c1cc2cccnc2n1Cc1ccccc1
CC1CC2C3CCC4=CC(=O)C=C[C@]4(C)[C@@]3(F)[C@@H](O)C[C@]2(C)[C@@]1(O)C(=O)CO (stereo partly drawn)
O=C(CSc1nnc(SCc2ccc(F)cc2)s1)Nc1ccc(C(=O)O)cc1
Cc1cc(C(=O)Nc2ccc(C)c(S(=O)(=O)N3CCOCC3)c2)c2ccccc2n1
OCc1n[nH]c(CO)n1
CCCN1Cc2cccc(C(=O)Nc3ccc(S(=O)(=O)N4CCCCCC4)cc3)c2C1=O
CSc1ccccc1N1CCN(CCCCCC(=O)NC2CCCc3ccccc32)CC1 (stereo not drawn)
CCOc1cc(-c2noc(CCCC(=O)NC3CCCCC3)n2)ccc1OC
Cc1ccc(S(=O)(=O)N(C)C)cc1NC(=O)c1ccccc1Br
N/C(=N\OS(=O)(=O)c1cccc([N+](=O)[O-])c1)c1ccncc1
Cc1ccc(C2(C(F)(F)F)N=C3Sc4cc(C)cc(C)c4N3C(=O)N2)cc1 (stereo not drawn)
O=S1(=O)N=C(N(CCO)/N=C/c2ccccc2F)c2ccccc21
O=C(c1ccc(Cl)cc1)N1N=C(c2ccccn2)CC1(O)C(F)(F)F (stereo not drawn)
CC(O)c1cccc(NC(=O)Cc2cccc3ccccc23)c1 (stereo not drawn)
COc1ccc2c(C)cc3nnnn3c2c1
CCOC(=O)c1c(CNCc2ccccc2F)c2sc(C)cc2n1C
CCOc1ccc(CCNC(=O)COC(=O)c2ccc(F)c(S(=O)(=O)N3CCOCC3)c2)cc1OCC
COc1ccc(OCCCC(=O)Nc2cccc(S(=O)(=O)N3CCCCCC3)c2)cc1
Cc1ccc(NC(=O)CCNC(=O)c2ccc([N+](=O)[O-])cc2)cc1S(=O)(=O)N1CCOCC1
CCOc1ccc(NC(=O)C(C)N2C(=O)c3ccccc3C2=O)cc1 (stereo not drawn)
N=c1ccn(CC(=O)NC(N)=O)c2ccccc12
COc1ccc(S(=O)(=O)N2CCN(C(=O)N(C)C)C2C)cc1 (stereo not drawn)
COC(=O)[C@H](Cc1ccccc1)NC(=O)[C@@H]1C[C@H]1[C@@H](NC(=O)OCc1ccccc1)c1ccccc1
CC(CC(=O)Nc1ccc(F)cc1F)S(=O)(=O)c1ccc2c(c1)NC(=O)CO2 (stereo not drawn)
COc1ccc(CCc2nnc(CCC(=O)NCc3cnn(-c4ccccc4C)c3)o2)cc1
CCOc1ccc(Br)cc1S(=O)(=O)Nc1ccc(S(=O)(=O)Nc2cc(C)on2)cc1
Cc1csc(=O)n1CC(=O)OCC(=O)N(CC(C)C)c1c(N)n(Cc2ccccc2)c(=O)[nH]c1=O
CN(CC(=O)Nc1c(Cl)cccc1Cl)C(=O)CC1OC(=O)c2ccccc21 (stereo not drawn)
Clc1cccc(Cl)c1Cn1nnc(-c2cccs2)n1
Cc1cc(C(F)F)nn1CC(=O)NC1CCCCCC1
COc1cc(C)c(S(=O)(=O)N2CCOCC2)c(C)c1C
COc1ccc(CCNc2ncnc3c2nnn3Cc2ccccc2)cc1
COc1ccc(C(=O)N2CCCN(C)CC2)c(OC)c1
COc1ccc(C2OC(=O)CC2C(=O)NC(C)C)cc1 (stereo not drawn)
O=C1OCCN1C(=O)[C@H]1[C@H](c2ccc(F)cc2)C(c2ccccc2)=NN1c1ccc(Br)cc1
O=C(CN(C(=O)c1csnn1)c1cccc(F)c1)NCc1ccc(F)cc1
CC(C)(O)C#Cc1ncc(C(F)(F)F)cc1Cl
Cc1cc(C)c(C)c(S(=O)(=O)N[C@@H](C)C(=O)OC(C)C(=O)NC(N)=O)c1C (stereo partly drawn)
Cc1ccc(O)c(-c2cc(C(=O)Nc3c(C)n(C)n(-c4ccccc4)c3=O)[nH]n2)c1
CN(C(=O)CSc1nnc(-c2n[nH]c3ccccc23)o1)c1ccccc1
Cc1cc(SCC(=O)NCCN2C(=O)CSC2=O)nc2ccccc12
CC1=CCC2C(=O)N(c3cccc(C(=O)NC(C)c4ccccc4)c3)C(=O)C2C1 (stereo not drawn)
CC(=O)/C(C)=N/O
c1cc(-n2cnnn2)ccc1NC1=NCCC1
COCc1cc(=O)[nH]c(SC)n1
O=C(CNC(=O)OCc1ccccc1)Oc1cc2oc(=O)cc(-c3ccccc3)c2cc1Cl
N#CC1=C(N)N(c2ccc(F)cc2)C(=O)C1
O=C(NC1CCCC1)C(c1ccco1)N(C(=O)c1ccco1)c1ccc(F)cc1 (stereo not drawn)
CN(C)S(=O)(=O)c1ccc(C(=O)NCCN=C2NS(=O)(=O)c3ccccc32)cc1
Cn1c(-c2ccc(F)cc2)cc2onc(-c3ccccc3Cl)c2c1=O
COc1ccc(OC)c2c1sc(=NC(=O)CN1C(=O)CCC1=O)n2C
O=C(O)C1CCC(CNS(=O)(=O)c2ccc(Br)cc2)CC1 (stereo not drawn)
COc1ccc(C(C#N)Nc2ccc(C)cc2)cc1 (stereo not drawn)
CC(=O)NCCC(=O)Nc1cc(S(=O)(=O)N2CCCCC2)ccc1Oc1cccc(C)c1
C[C@@H](CN1CCC[C@H]1CN1C(N)=NC[C@@H]1Cc1ccccc1)N1C[C@@H](Cc2ccccc2)N(CCCC2CCCC2)C1=N
CCC(CC)C(=O)Nc1ccc(S(=O)(=O)Nc2nccs2)cc1
N#CCC(=O)NC(=O)NCC1CC1
COc1ccc(-c2cc(C(F)(F)F)nc(S(C)(=O)=O)n2)cc1OC
CCOC(=O)c1ccc2c(c1)nc(SCC(=O)NC(C)C)n2CC
O=C1COc2ccc(C(=O)COC(=O)C3CC(O)CN3S(=O)(=O)c3ccc(Cl)cc3)cc2N1 (stereo not drawn)
COC(=O)N1CN(C(=O)OC)CN(C(=O)OC)C1
O=C(OC1CCOC1=O)c1ccc(-c2nc3ccccc3s2)s1 (stereo not drawn)
COc1ccc(C(C(=O)NC2CCCC2)N(CCCO)C(=O)Cn2nnc(-c3ccc(C)o3)n2)cc1 (stereo not drawn)
Cc1ccc2nc(NC(=O)CSc3nc(=O)n(CCCN(C)C)c4c3CCC4)sc2c1
COC(=O)c1sc(NC(=O)COC(=O)C2CCC2)c(C(=O)OC)c1C
CC(C)CCNC(=O)CCNS(=O)(=O)c1ccc(Cl)cc1
Cc1ccc(CNC(=O)CCS(=O)(=O)c2ccc3c(c2)CC(C)N3C(=O)C2CC2)o1 (stereo not drawn)
CC(=O)c1c(N2CCOCC2)nc(=S)n(Cc2ccccc2)c1C
CSc1ccc(Cl)c(C(=O)OCC(=O)N2CCNC2=O)c1
COc1ccc(C(=O)CCc2ccccc2O)c(OC)c1
COc1ccc(Cl)cc1NC(=O)CCS(=O)(=O)c1ccc(Br)cc1
COc1ccc(N2CCN(C(=O)CN3C(=O)COc4ccccc43)CC2)cc1
O=C(NCc1ccco1)C1CCCN1S(=O)(=O)c1ccccc1C(F)(F)F (stereo not drawn)
O=C(Nc1cc(S(=O)(=O)N2CCOCC2)ccc1OCC(F)(F)F)c1ccc(N2CCCC2=O)cc1
CCc1cccc(C)c1N1C(=O)CN(Cc2ccccc2)C1=S
Cc1snc(SCc2c(F)cccc2Cl)c1C#N
COc1ccc(-n2nc3c(c2NC(=O)c2ccc(N4C(=O)CCC4=O)cc2)CSC3)cc1
COc1ccc(S(=O)(=O)N2CCCC(C(=O)NCCCn3ccnc3)C2)cc1OC (stereo not drawn)
CCCOc1cccc(C(=O)Nc2ccccc2C(=O)N2CCN(C)CC2)c1
CCc1noc(C)c1C(=O)N1CCCSC1=Nc1ccccc1OC
CCCCCCCNc1nc(Cl)nc(NCCO)n1
COc1ccc(C(=O)N(CCN2CCOCC2)CC(=O)NC2CCCC2)cc1OC
Cc1ccc(NS(=O)(=O)c2ccc3c(c2)NC(=O)CO3)cc1
Cc1noc(NS(=O)(=O)c2ccc(NC(=O)c3oc4ccc(F)cc4c3C)cc2)c1C
O=C(O)c1cc(S(=O)(=O)Nc2ccc3cn[nH]c3c2)ccc1Br
COc1ccc(NS(=O)(=O)c2cc(NC(=O)COc3ccccc3F)ccc2OC)cc1
CCC1(C)CC(=O)NC1=O (stereo not drawn)
COC(=O)c1ccc(CSc2ccc3nnc(-c4ccccc4)n3n2)o1
CC1CC(C)CN(CCCNC(=O)Cn2ncc3c([nH]c4ccccc43)c2=O)C1 (stereo not drawn)
O=C(O)c1cscn1
CN(C)/C(CN1CCCCC1)=C1\N=C(c2ccccc2)OC1=O
C#CCOCCOCCOCCNc1nc(N2CCN(C(=O)CCCCCCCCCCNC(=O)Cn3cc(CCCCCN)nn3)CC2)nc(N2CCN(C(=O)CCCCCCCCCCNC(=O)[C@H](CO)n3cc(CCCSC)nn3)CC2)n1
Cc1ccc(CC2C(=O)N(c3ccc(F)cc3)C(=O)C2C)cc1 (stereo not drawn)
Nc1ccc(Nc2cc(O)c3ncccc3c2)cc1
O=C(CCC(=O)OCc1cccc(C(=O)Oc2ccccc2)c1)Nc1cccc2ccccc12
O=S(=O)(Nc1ccc2nc(-c3ccco3)[nH]c2c1)c1ccccc1
CSc1cccc(NC(=O)CN2C(=O)COc3ccc(S(=O)(=O)N4CCOCC4)cc32)c1
Cc1ccccc1-n1nnnc1SCCCC(=O)c1ccc(F)cc1
